Screens: PubChem BioAssay, National Center for Advancing Translational Sciences (NCATS)
Only some compounds are listed: those with a hit (about 6% of all), similar ones and a draw of the others.
D1 antag: antagonists of human D1 dopamine receptor. AID 504652. actives 3.2% (n = 360,000). activity change, negative = inhibition, % at 10 µM. HEK293 TREx D1 cells, calcium flux, dopamine EC80; hits give low values; in the data active means activity change below about -30%
Target sequence (P21728 whole entry, looked up): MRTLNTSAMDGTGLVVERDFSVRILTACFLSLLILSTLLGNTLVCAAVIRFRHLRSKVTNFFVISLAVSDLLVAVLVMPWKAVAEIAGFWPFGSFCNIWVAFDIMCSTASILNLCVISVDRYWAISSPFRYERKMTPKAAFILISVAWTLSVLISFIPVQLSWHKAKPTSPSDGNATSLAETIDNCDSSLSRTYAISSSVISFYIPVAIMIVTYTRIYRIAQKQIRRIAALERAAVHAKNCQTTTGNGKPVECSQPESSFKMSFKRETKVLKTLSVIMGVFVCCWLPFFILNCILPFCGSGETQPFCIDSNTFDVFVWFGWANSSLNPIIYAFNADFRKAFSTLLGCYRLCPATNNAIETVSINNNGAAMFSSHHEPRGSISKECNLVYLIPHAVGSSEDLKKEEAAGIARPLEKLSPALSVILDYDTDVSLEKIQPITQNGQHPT
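Using tetracycline-induced force-coupled D1 Hek293 cells and a calcium dye, signals were followed for 180 s after compound, then for 180 s after EC80 dopamine, to detect inhibitors.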
D3 ag: D3 dopamine receptor (human) agonism; P35462; D3R DiscoveRx beta-arrestin cells, luminescence, 90 min; max activation, %; actives 0.58% (n = 410,000); AID 652048; in the data active means max activation above about 30%
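Cells at 1500/well, incubated overnight, then treated with pinned compounds (dopamine as control) for 90 min at 37 degrees C. DiscoveRx reagent added for 30 - 60 minutes at room temperature; luminescence read.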
D3 antag: antagonists of human D3 dopamine receptor; P35462; max response, negative = inhibition, %; D3R cells, DiscoveRx beta-arrestin luminescence, antagonist mode; hits give low values; actives 2.5% (n = 360,000); AID 652054; in the data active means max response below about -50%; inconclusive means no clear call, values can overlap the other calls
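Cells expressing the human receptor were seeded at 1500 cells/well, incubated overnight at 37 degrees C in 5% CO2, then exposed to library compounds with dopamine controls for 90 minutes at 37 degrees C before luminescent detection.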
D1 ag: activates the human D1 dopamine receptor. P21728. HEK293 T-REx D1 cells, calcium flux, agonist mode. activation, % at 2 µM. actives 1% (n = 360,000). AID 504660; in the data active means activation above about 30%
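Inducible HEK293 T-REx D1 cells, force-coupled to calcium signalling, were plated at 4000 cells/well with tetracycline and held overnight at 30 C. After no-wash calcium dye loading, compound-evoked calcium rise over 180 s flagged agonists.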
D1 PAM: human D1 dopamine receptor positive modulation | potentiation, % at 10 µM | HEK293 TREx D1 cells, calcium flux, dopamine EC20 potentiation | P21728 | actives 0.036% (n = 360,000) | AID 504651; in the data active means potentiation above about 30%
Hits are given with their value; - = inactive; ? = inconclusive; . = no result shown; ! = repeats disagree.

SMILES | D1 antag | D3 ag | D3 antag | D1 ag | D1 PAM
COc1cccc(CNc2cnc3ccccc3c2)c1O | - | - | - | - | -
CCCOC(=O)c1c(-c2ccc(OC)cc2)oc2ccc(-c3ccc(OC)nc3)cc12 | - | - | - | - | -
O=C(CCN1C(=O)S/C(=C\C=C\c2ccccc2)C1=O)Nc1ccc(O)cc1 | -38 | - | - | - | -
Cc1nc(C)c(-c2csc(Nc3ccc(O)cc3C)n2)s1 | -31.6 | - | - | - | -
O=C(CN1CCC(C(=O)c2ccc(F)cc2)CC1)Nc1ccccc1Cl | - | - | -56.9 | - | -
O=C(N/N=C/c1cccc2nccnc12)c1ccccc1O | - | - | - | - | -
CCN1C(=O)c2ccccc2S(=O)c2ccc(C(=O)NCc3ccc(OC)cc3)cc21 (configuration not stated) | - | - | -51.2 | - | -
CN(C)c1ccc(/C=C/c2cc[n+](C)cc2)cc1 | - | - | ? | - | -
CCC(C(=O)NC1CC(C)(C)NC(C)(C)C1)c1ccccc1 (configuration not stated) | - | - | - | - | -
CN(C)CC/C=C1/c2ccccc2CS(=O)(=O)c2ccccc21 | . | - | - | . | .
O=C(CNC(=O)c1ccncc1)OC(C(=O)Nc1cc(C(F)(F)F)ccc1Cl)c1ccccc1 (configuration not stated) | - | . | . | - | -
Cc1nc2ccccn2c1C(=O)N/N=C/c1ccccc1 | - | - | - | - | -
Brc1csc(C=Nc2ccc3c(c2)OCCOCCOCCOCCO3)c1 | - | - | - | - | -
Cc1c(CC(Cl)(Cl)Cl)c2c(n1O)CC(C)(C)CC2=O | -46 | - | - | - | -
CC(C)C(=O)OCC(=O)[C@@]12O[C@H](C3CCCCC3)O[C@@H]1C[C@H]1[C@@H]3CCC4=CC(=O)C=C[C@]4(C)[C@H]3[C@@H](O)C[C@@]12C | . | - | . | . | .
O=C(c1ccc(OC2CCN(CCc3ccccc3)CC2)cc1)N1CCC(CO)CC1 | -44 | - | - | - | -
CCCC1(c2ccccc2)NC(=O)N(CC(=O)Nc2cc(S(=O)(=O)N3CCOCC3)ccc2Cl)C1=O (configuration not stated) | -30 | - | - | - | -
Cc1cccc(N2CC(C)Cn3c2nc2c3c(=O)n(CC(=O)O)c(=O)n2C)c1 (configuration not stated) | - | - | . | - | -
Cc1nnc(SCC(=O)Nc2sc3c(c2C(N)=O)CCCC3)[nH]c1=O | - | - | - | - | -
COc1cc(Cl)c(CN2CCCC(CO)(Cc3ccccc3)C2)cc1OC (configuration not stated) | - | - | - | - | -
CCCN(Cc1ccccc1)C(=S)Nc1cccc(C(F)(F)F)c1 | -32 | - | - | - | -
COC(=O)c1ccc(Nc2nnc(-c3ccc(C)c(S(=O)(=O)N4CCN(C)CC4)c3)c3ccccc23)cc1 | - | - | . | - | -
O=C1Nc2ccc([N+](=O)[O-])cc2OC1CCN1CCN(c2ccccc2)CC1 (configuration not stated) | - | - | -51 | - | -
CC(OC(=O)CCCN=C1NS(=O)(=O)c2ccccc21)C(=O)Nc1ccccc1F (configuration not stated) | -39 | - | - | - | -
N#CC(C#N)=C/C(C#N)=C(/N)N1CCN(c2ccc(Cl)cc2)CC1 | -40 | - | - | - | -
SMILES | D1 antag | D3 ag | D3 antag | D1 ag | D1 PAM
Fc1cccc(Nc2cc(-n3cccn3)ncn2)c1 | -45 | - | - | - | -
CCCCN1CC(c2nc3ccccc3n2CCCCOc2cc(C)ccc2C)CC1=O (configuration not stated) | - | - | . | - | -
Cc1cccc(N2CCN(S(=O)(=O)c3ccc(-c4cc(C(F)(F)F)on4)s3)CC2)c1C | - | - | . | - | -
COc1ccc(N(C(=O)c2ccco2)S(=O)(=O)c2cc(OC)ccc2OC)cc1 | -35 | - | - | - | -
Cc1c(OC(C)C(=O)NCCCN2CCCC2=O)ccc2c3c(c(=O)oc12)CCCC3 (configuration not stated) | - | - | - | 33 | -
CCOC(=O)c1cc(-c2ccccc2)n(CC(=O)N(C)c2ccc(OC)cc2)c1C | - | - | . | - | -
CCOc1ccc(NC(=S)N=Nc2c(O)[nH]c3ccccc23)cc1 | - | - | - | - | -
CCN(c1ccccc1)S(=O)(=O)c1ccc(C(=O)Nc2nnc(COC)o2)cc1 | - | - | - | - | -
CCCCOc1ccc(C(=O)Nc2ccc(N3CCN(C)CC3)cc2)cc1 | -73 | - | - | - | -
CCOC(=O)c1ccc(NC(=O)c2nc[nH]c2C(=O)NC)cc1 | - | 48.5 | - | - | -
CCn1cnc2c(Nc3ccc(CC(=O)N=C(N)N)cc3)nc(C#N)nc21 | - | . | . | - | -
CCOC(=O)C1CCN(Cc2ccc(O)c3ncccc23)CC1 | -42 | - | -93 | - | -
COc1ccc(Cl)cc1NC(=O)NC1CCCCC1 | - | - | - | - | -
Cc1ccc(S(=O)(=O)CCC(=O)N2CCN(c3ccc(Cl)cc3)CC2)cc1 | - | 32 | - | - | -
CCOc1ccc(NC(=O)CSc2ncc3c(n2)-c2ccc(Cl)cc2N(Cc2ccccc2)S3(=O)=O)cc1 | - | - | . | - | -
Cc1cc2c(s1)c1cnn(Cc3cc(F)cc(F)c3F)c(=O)c1n2C | - | . | . | - | -
CC(C)(C)c1ccc(CN2N=Nc3ccccc3S2(=O)=O)cc1 | - | - | -93 | - | -
COc1ccc2ccccc2c1CN1CCN(C)CC1 | - | - | -82 | - | -
Cc1cc(C)c(Cn2c(=O)n(CCC(=O)NCc3ccc4c(c3)OCO4)c(=O)c3ccccc32)c(C)c1 | - | - | . | - | -
Cc1ccc(CNc2ncnc3onc(C)c23)cc1 | - | - | . | - | -
Cc1cc(/C=N/NC(N)=S)c(C)n1-c1ccc(Br)cc1 | -49.5 | - | -67.2 | - | -
COc1cc(NC(=O)C2CC(c3c(F)cccc3Cl)=NO2)cc(OC)c1OC (configuration not stated) | -38.6 | - | - | - | -
O=c1c2c3c(sc2nnn1Cc1ccc(Br)cc1)CCCC3 | - | - | . | - | -
Cc1cc(C)cc(N2CCn3c2nc2c3c(=O)n(CCc3ccccc3)c(=O)n2C)c1 | - | - | . | - | -
Brc1ccc(CSc2ncn[nH]2)cc1 | - | - | - | - | -
SMILES | D1 antag | D3 ag | D3 antag | D1 ag | D1 PAM
COc1cccc(C2CC(C(F)(F)F)n3nc(C(=O)Nc4c(C)n(C)n(-c5ccccc5)c4=O)cc3N2)c1 (configuration not stated) | - | - | -87 | - | -
Cc1csc(SCC(=O)N(C)CC(=O)Nc2ccccc2Cl)n1 | - | - | - | - | -
Cc1ccc2c(c1)sc1nc(=O)n(-c3ccc(Cl)c(Cl)c3)c(=O)n12 | -39! | - | - | - | -
Cc1[nH]c(C)c(S(=O)(=O)Nc2ccc(OC(F)(F)F)cc2)c1C(=O)N1CCCCC1 | - | - | -90.6 | - | -
CC(OC(=O)CCC(=O)c1ccc(F)cc1)C(=O)NC1CCCCC1C (configuration not stated) | - | - | - | - | -
O=C(Nc1ccc(/C=C/c2nc3ccccc3o2)cc1)c1c(F)cccc1F | -42 | - | - | - | -
